# Measured values published in PubChem BioAssay (NCATS).
# Results filed as inconclusive are left out. Unmarked numbers belong to inactive results. Calls of active or inactive are those of the source. Calls come from the whole dose curve; as a rule, active = well fitted inhibition curve with a large enough effect; inconclusive = small, poorly fitted or top-dose-only effect; inactive = flat fitted curve, though single readings scatter.
# Tested on: Zika virus NS2B-NS3 protease
# Experiment: Primary screen GU AMC qHTS for Zika virus inhibitors (AID 1347154);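 note: 0% = no-inhibitor control and -100% = no-enzyme control; nearly all actives have a fitted effect of over 70% in size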
# Details: Zika NS2B-NS3 unlinked protease, AMC fluorogenic substrate; series mostly up to 54.1 µM; activity change, negative = inhibition: at the top concentration
# Method in brief: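 Fluorogenic AMC-substrate cleavage by noncovalent NS2B-NS3 protease complex (25 nM, pH 8.0 Tris buffer with Tween 20) followed for 15 minutes at room temperature (~20% conversion). Percent inhibition from ex340/em450 signal change, fitted by 4-parameter Hill equation.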
SMILES,"activity change, negative = inhibition",Potency
O=C(O)Cc1csc(-c2ccc(Cl)cc2)n1,-1.4%,–
FC(F)(F)C(F)(F)C(F)(F)C(F)(F)C(F)(F)C(F)(F)C(F)(F)C(F)(F)Br,-0.567%,–
CCN1CCCC(OC(=O)C(c2ccccc2)c2ccccc2)C1 (centres undefined),2.84%,–
O=C1C(O)=C(O)C(=O)C(O)=C1O,-2.72%,–
COc1cc(O)c(C(=O)c2ccccc2)cc1S(=O)(=O)O,-0.586%,–
CCCCC(CC)COC(=O)c1ccc(N(C)C)cc1 (centres undefined),-14.6%,–
CC(=O)OCC(=O)[C@H]1CC[C@H]2[C@@H]3CCC4=CC(=O)CC[C@]4(C)[C@H]3CC[C@]12C,-3%,–
Cc1ccc2c(Br)cc(Br)c(O)c2n1,-7.4%,–
Cc1ccc(S(=O)(=O)NC(=O)NC2CCCC2)cc1,0.998%,–
Cn1c(=O)c2[nH]c(Br)nc2n(C)c1=O,3.74%,–
c1ccc(-c2nc[nH]c2-c2ccccc2)cc1,0.101%,–
CN1CCN(C2=Nc3cc(F)ccc3Cc3ccccc32)CC1,–,inactive
CCN(CC)CCOc1ccccc1C(=O)CCc1ccccc1,4.34%,–
O=S(=O)(O)c1ccc(O)cc1,4.73%,–
COc1cc(C(=O)NCc2ccc(OCCN(C)C)cc2)cc(OC)c1OC,4.86%,–
CCOc1ccc(NC(C)=O)cc1,2.5%,–
CC(O)Cn1cnc2c1c(=O)n(C)c(=O)n2C (centres undefined),5.64%,–
CC(=O)Nc1ccc(S(=O)(=O)Nc2ccc([N+](=O)[O-])cc2)cc1,-1.87%,–
COc1ccc(/C=N/NC(=O)c2ccncc2)cc1OC,1.1%,–
